Residue numbers refer to the chain shown, from its start.
What was measured:
Experiment in all cases: yeast three-hybrid, YBZ-1, SC-Leu-His + 0.5 mM 3-AT, 4 days
Settings in all cases: tags: N-Gal4 AD-HA kept; label: inside an RPR1-promoter hybrid RNA with tandem MS2 sites; ssRNA
PUM1 PUF domain R5-RGG = PUM1 PUF domain R5-RGG (Homo sapiens, UniProt Q14671 828-1176, C1007R;R1008G;Q1011G)
Summary of the method: (§1)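 Sequencing with Illumina followed PCR amplification of the repeat regions from transformants grown four days on SC-Leu (input) or SC-Leu-His + 0.5 mM 3-AT (selection). The transformants were strain YBZ-1 with a LexA–MS2 coat fusion and a HIS3 reporter, carrying Pumilio-1 PUF domain libraries and matching RNA elements. The interaction score is the log change in variant frequency from input to selection, computed in log2 with a pseudocount of 1 for absent variants.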

PUM1 PUF domain R5-RRP = PUM1 PUF domain R5-RRP (Homo sapiens, UniProt Q14671 828-1176, C1007R;Q1011P)
Chain of PUM1 PUF domain R5-RRP (Q14671 828-1176 C1007R/Q1011P): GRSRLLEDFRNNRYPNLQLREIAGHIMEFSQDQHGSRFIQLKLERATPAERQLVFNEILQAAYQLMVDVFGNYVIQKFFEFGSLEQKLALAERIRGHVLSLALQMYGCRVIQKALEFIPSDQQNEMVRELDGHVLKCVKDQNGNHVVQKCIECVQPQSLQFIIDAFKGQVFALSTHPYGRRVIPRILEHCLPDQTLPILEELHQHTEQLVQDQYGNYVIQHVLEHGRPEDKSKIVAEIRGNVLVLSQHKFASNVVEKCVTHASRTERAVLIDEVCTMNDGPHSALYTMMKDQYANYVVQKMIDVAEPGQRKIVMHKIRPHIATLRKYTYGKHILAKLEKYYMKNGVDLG
Summary of the method: as §1

PUM1 PUF domain R8-AWK = PUM1 PUF domain R8-AWK (Homo sapiens, UniProt Q14671 828-1176, N1122A;Y1123W;Q1126K)
Summary of the method: as §1

PUM1 PUF domain R5-SVG = PUM1 PUF domain R5-SVG (Homo sapiens, UniProt Q14671 828-1176, C1007S;R1008V;Q1011G)
Summary of the method: as §1

PUM1 PUF domain R5-LWA = PUM1 PUF domain R5-LWA (Homo sapiens, UniProt Q14671 828-1176, C1007L;R1008W;Q1011A)
Chain of PUM1 PUF domain R5-LWA (Q14671 828-1176 C1007L/R1008W/Q1011A): as the sequence (Q14671 828-1176 C1007R/Q1011P) above, with R180L, R181W, P184A counted along it
Summary of the method: as §1

PUM1 PUF domain R6-GYQ = biological target: T1, PUM1 PUF domain R6-GYQ (Homo sapiens, UniProt Q14671 828-1176, N1043G)
T1 sequence: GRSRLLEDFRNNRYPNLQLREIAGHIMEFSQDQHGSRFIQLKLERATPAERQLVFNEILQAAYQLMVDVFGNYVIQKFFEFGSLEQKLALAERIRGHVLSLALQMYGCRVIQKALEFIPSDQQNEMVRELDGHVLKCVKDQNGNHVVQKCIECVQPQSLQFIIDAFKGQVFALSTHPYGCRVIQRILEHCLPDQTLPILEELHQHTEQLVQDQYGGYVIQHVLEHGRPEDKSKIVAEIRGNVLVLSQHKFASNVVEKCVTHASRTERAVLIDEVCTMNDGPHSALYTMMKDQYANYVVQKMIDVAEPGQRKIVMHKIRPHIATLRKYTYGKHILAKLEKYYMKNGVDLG
Summary of the method: as §1

PUM1 PUF domain R4-PWN = PUM1 PUF domain R4-PWN (Homo sapiens, UniProt Q14671 828-1176, N971P;H972W;Q975N)
Summary of the method: as §1

PUM1 PUF domain R4-DFT = PUM1 PUF domain R4-DFT (Homo sapiens, UniProt Q14671 828-1176, N971D;H972F;Q975T)
Summary of the method: as §1

PUM1 PUF domain R6-VWA = biological target: T2, PUM1 PUF domain R6-VWA (Homo sapiens, UniProt Q14671 828-1176, N1043V;Y1044W;Q1047A)
T2 sequence: T1 sequence with G216V, Y217W, Q220A
Summary of the method: as §1

PUM1 PUF domain R3-LSV = PUM1 PUF domain R3-LSV (Homo sapiens, UniProt Q14671 828-1176, C935L;R936S;Q939V)
Summary of the method: as §1

PUM1 PUF domain R3-MRS = PUM1 PUF domain R3-MRS (Homo sapiens, UniProt Q14671 828-1176, C935M;Q939S)
Summary of the method: as §1

PUM1 PUF domain R7-RGY = PUM1 PUF domain R7-RGY (Homo sapiens, UniProt Q14671 828-1176, S1079R;N1080G;E1083Y)
Summary of the method: as §1

PUM1 PUF domain R7-RQL = PUM1 PUF domain R7-RQL (Homo sapiens, UniProt Q14671 828-1176, S1079R;N1080Q;E1083L)
Summary of the method: as §1

PUM1 PUF domain R4-GNR = PUM1 PUF domain R4-GNR (Homo sapiens, UniProt Q14671 828-1176, N971G;H972N;Q975R)
Summary of the method: as §1

For “GGCUAGAACUAGUGGAUCCCCCGGCGCCCGGCGGCUCGAGCCCGGGUAAGUGUCAAUAGUCUGCAUGCCGCCGGGCGCCAUGCCUGCAGGUCGACUCUAGAAAACAUG”, the binding signal (PUM1 PUF domain R5-RGG) was 2.8 log2 enrichment (interaction score) and the binding signal (PUM1 PUF domain R5-RRP) was 5.07 log2 enrichment (interaction score).
For “GGCUAGAACUAGUGGAUCCCCCGGCGCCCGGCGGCUCGAGCCCGGGUAAGCGUAAAUAGUCUGCAUGCCGCCGGGCGCCAUGCCUGCAGGUCGACUCUAGAAAACAUG”, the binding signal (PUM1 PUF domain R8-AWK) was 4.69 log2 enrichment (interaction score).
With “GGCUAGAACUAGUGGAUCCCCCGGCGCCCGGCGGCUCGAGCCCGGGUAAGUGUGAAUAGUCUGCAUGCCGCCGGGCGCCAUGCCUGCAGGUCGACUCUAGAAAACAUG” the binding signal (PUM1 PUF domain R5-SVG) was 2.82 log2 enrichment (interaction score), the binding signal (PUM1 PUF domain R5-LWA) was 1.01 log2 enrichment (interaction score) and the binding signal (PUM1 PUF domain R5-RRP) was 1.27 log2 enrichment (interaction score).
In the case of “GGCUAGAACUAGUGGAUCCCCCGGCGCCCGGCGGCUCGAGCCCGGGUAAGUGUAAAUAGUCUGCAUGCCGCCGGGCGCCAUGCCUGCAGGUCGACUCUAGAAAACAUG”, the binding signal (PUM1 PUF domain R8-AWK) is reported as 5.21 log2 enrichment (interaction score), the binding signal (PUM1 PUF domain R6-GYQ) is reported as 3.62 log2 enrichment (interaction score) and the binding signal (PUM1 PUF domain R4-PWN) is reported as 2.08 log2 enrichment (interaction score). For the same sequence, the binding signal (PUM1 PUF domain R5-LWA) was 1.66 log2 enrichment (interaction score), the binding signal (PUM1 PUF domain R4-DFT) was 3.18 log2 enrichment (interaction score) and the binding signal (PUM1 PUF domain R5-RRP) was 3.17 log2 enrichment (interaction score). The binding signal (PUM1 PUF domain R6-VWA) was 4.02 log2 enrichment (interaction score).
In the case of “GGCUAGAACUAGUGGAUCCCCCGGCGCCCGGCGGCUCGAGCCCGGGUAAGUGUAAGUAGUCUGCAUGCCGCCGGGCGCCAUGCCUGCAGGUCGACUCUAGAAAACAUG”, the binding signal (PUM1 PUF domain R3-LSV) is reported as 3.37 log2 enrichment (interaction score) and the binding signal (PUM1 PUF domain R3-MRS) is reported as 4.95 log2 enrichment (interaction score).
With “GGCUAGAACUAGUGGAUCCCCCGGCGCCCGGCGGCUCGAGCCCGGGUAAGUUUAAAUAGUCUGCAUGCCGCCGGGCGCCAUGCCUGCAGGUCGACUCUAGAAAACAUG” the binding signal (PUM1 PUF domain R7-RGY) was 2.43 log2 enrichment (interaction score) and the binding signal (PUM1 PUF domain R7-RQL) was 3.63 log2 enrichment (interaction score).
With “GGCUAGAACUAGUGGAUCCCCCGGCGCCCGGCGGCUCGAGCCCGGGUAAGUGUACAUAGUCUGCAUGCCGCCGGGCGCCAUGCCUGCAGGUCGACUCUAGAAAACAUG” the binding signal (PUM1 PUF domain R4-GNR) was 1.04 log2 enrichment (interaction score).
